Measurements as given in PubChem BioAssay (EPA / NIEHS).
Records with an inconclusive call do not appear. Where a structure was tested more than once in an assay, its records may differ in their call. Calls of active or inactive are those of the source. The calls were made as follows, unless noted: active = hit-call score of the fitted dose curve at least 0.9, where 1 is the maximum; inactive = score below 0.9.

Tests used:
[1] = molecular target: Retinoic acid receptor RXR-alpha (Homo sapiens) (UniProt P19793); assay: OT_NURR1_NURR1RXRa_1440: Odyssey Thera (OT) 24-hour HEK293T Protein Complementation Assay for Nurr1/retinoid X receptor (RXR) (AID 2283386; active = hit-call score of the fitted dose curve at least 0.9, where 1 is the maximum)
Procedure, shortened: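 Fluorescence PCA read-out; HEK293T; 24 h post-dose; bait/prey fused to reporter fragments; gain-of-signal fit vs DMSO negative control.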

[2] = molecular target: Peroxisome proliferator-activated receptor gamma (Homo sapiens) (UniProt P37231); assay: OT_PPARg_PPARgSRC1_0480: Odyssey Thera (OT) 8-hour Protein-Complementation Assay for Peroxisome Proliferator-activated Receptor Gamma / SRC-1 Co-activator (AID 2283387; active = hit-call score of the fitted dose curve at least 0.9, where 1 is the maximum;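 also: nuclear to cytoplasmic split Venus YFP fluorescence ratio reporting PPARg SRC-1 interaction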)
Procedure, shortened: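 Read-out: 488 nm N/C fluorescence ratio from complemented Venus YFP fragments, ≥350 cells per image, gain-of-signal fitted against DMSO baseline. Fusions of PPARg/SRC-1 with IFP1/IFP2 expressed transiently in HEK293T; compounds applied 8 h.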

[3] = molecular target: Peroxisome proliferator-activated receptor gamma (Homo sapiens) (UniProt P37231); assay: OT_PPARg_PPARgSRC1_1440: Odyssey Thera (OT) 24-hour Protein-Complementation Assay for Peroxisome Proliferator-activated Receptor Gamma/ SRC-1 Co-activator (AID 2283388; active = hit-call score of the fitted dose curve at least 0.9, where 1 is the maximum;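 also: nuclear to cytoplasmic ratio of reconstituted Venus YFP fluorescence in fixed imaged cells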)
Procedure, shortened: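 Cells carrying the PPARg/SRC-1 fragment-complementation reporter receive compound for 24 hours, are fixed and counterstained with Draq5, then imaged. Increased nuclear relative to cytoplasmic YFP fluorescence above DMSO baseline indicates binding activity.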

[4] = CEETOX_H295R_OHPREG: CeeTox H295R High-throughput Steroidogenesis Assay for OH-Pregnenolone (OHPREG) (AID 2283434); settings: actives raise or lower the signal
Procedure, shortened: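 H295R, 10 uM forskolin pre-stim 48 h; test chemical 48 h, 0.1% DMSO final. MTBE extraction, reverse-phase C18 HPLC-ESI+ MS/MS of medium. Gain/loss vs DMSO; viability by MTT in same wells.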

[5] = CEETOX_H295R_OHPROG: CeeTox H295R High-throughput Steroidogenesis Assay for OH-Progesterone (OHPROG) (AID 2283435); settings: actives raise or lower the signal;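 as to AC50: 17alpha-hydroxyprogesterone secreted into medium measured by HPLC-MS/MS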
Procedure, shortened: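 HPLC-MS/MS quantification of 17alpha-hydroxyprogesterone secreted by H295R cells after 48 h chemical exposure, following 48 h 10 uM forskolin prestimulation. Gain or loss of signal fitted relative to DMSO. Viability checked by MTT in the same wells.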

[6] = CEETOX_H295R_CORTIC: CeeTox H295R High-throughput Steroidogenesis Assay for Corticosterone (CORTIC) (AID 2283437); settings: actives raise or lower the signal;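 also: corticosterone secreted into medium quantified by mass spectrometry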
Procedure, shortened: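 48 h forskolin (10 uM) prestim, then 48 h chemical exposure, final DMSO 0.1%. Readout: corticosterone in medium by LC-MS/MS after MTBE extraction. Gain/loss fit vs DMSO; MTT viability in same wells.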

[7] = CEETOX_H295R_CORTISOL: CeeTox H295R High-throughput Steroidogenesis Assay for Cortisol (AID 2283438); settings: actives raise or lower the signal;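 also: cortisol secreted into medium quantified by LC-MS/MS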
Procedure, shortened: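 Read-out: cortisol in culture medium by reverse-phase C18 HPLC with ESI-positive tandem MS, after MTBE liquid-liquid extraction. Cells: human adrenal H295R, forskolin-primed (10 uM, 48 h) before 48 h chemical exposure in 0.1% DMSO.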

[8] = CEETOX_H295R_DOC: CeeTox H295R High-throughput Steroidogenesis Assay for DOC (AID 2283439); settings: actives raise or lower the signal
Procedure, shortened: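 Human adrenocortical H295R cells, passages up to 10, received 10 uM forskolin for 48 h before chemical addition. After another 48 h exposure in 0.1% DMSO, secreted DOC was measured by LC-MS/MS, with gain or loss fitted against DMSO controls.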

[9] = CEETOX_H295R_PROG: CeeTox H295R High-throughput Steroidogenesis Assay for Progesterone (PROG) (AID 2283442); settings: actives raise or lower the signal
Procedure, shortened: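 Measured analyte is progesterone secreted by H295R cells at 48 h of chemical treatment, following 10 uM forskolin priming. Quantitation used HPLC-MS/MS against a 7-point standard curve; cytotoxicity was checked by MTT absorbance.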

[10] = read-out: Tumor necrosis factor receptor superfamily member 6 (Homo sapiens) (UniProt P25445); assay: LTEA_HepaRG_FAS: Life Technologies and Expression Analysis (LTEA) Assay for Fas cell surface death receptor (FAS) using HepaRG (AID 2283447); settings: mRNA level, 48 h; actives raise or lower the signal
Procedure, shortened: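 Differentiated HepaRG cells in serum-free induction medium were exposed 48 h to 8 half-log concentrations up to 100 uM in 0.5% DMSO, in duplicate. FAS mRNA was measured by qRT-PCR normalised to ACTB, GAPDH and POLR2A; bidirectional fit versus DMSO.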

[11] = read-out: Fatty acid synthase (Homo sapiens) (UniProt P49327); assay: LTEA_HepaRG_FASN: Life Technologies and Expression Analysis (LTEA) Assay for Fatty Acid Synthase (FASN) using HepaRG (AID 2283448); settings: mRNA level, 48 h; actives raise or lower the signal;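 as to AC50: differentiated human HepaRG liver cells in serum-free induction medium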
Procedure, shortened: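 HepaRG, 48 h exposure, 8-pt half-log series top 100 uM, 0.5% DMSO vehicle, duplicates. Readout: FASN transcript by Fluidigm qRT-PCR; housekeeping-normalized; bidirectional curve fit vs DMSO baseline.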

[12] = read-out: Cyclin D2 (CCND2), CCND2 (gene 894); assay: LTEA_HepaRG_CCND2: Life Technologies and Expression Analysis (LTEA) Assay for Cyclin D2 (CCND2) using HepaRG (AID 2283449); settings: mRNA level, 48 h; actives raise or lower the signal;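 also: CCND2 transcript measured by TaqMan qRT-PCR and normalised to three housekeeping genes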
Procedure, shortened: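 HepaRG, 48 h dosing, 8-pt half-log curve from 100 uM, 0.5% DMSO; duplicate wells. Readout: CCND2 transcript by microfluidic qRT-PCR, housekeeping-normalised; bidirectional fit vs DMSO baseline.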

[13] = read-out: Cyclin Dependent Kinase Inhibitor 1A (CDKN1A), CDKN1A (gene 1026); assay: LTEA_HepaRG_CDKN1A: Life Technologies and Expression Analysis (LTEA) Assay for Cyclin Dependent Kinase Inhibitor 1A (CDKN1A) using HepaRG (AID 2283450); settings: mRNA level, 48 h; actives raise or lower the signal
Procedure, shortened: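 Gain or loss of CDKN1A transcript is scored by bidirectional fitting against 0.5% DMSO vehicle. Human HepaRG cultures receive chemicals for 48 h across an 8-point series peaking at 100 uM; expression comes from qRT-PCR.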

[14] = read-out: Cyclin D1 (CCND1), CCND1 (gene 595); assay: LTEA_HepaRG_CCND1: Life Technologies and Expression Analysis (LTEA) Assay for Cyclin D1 (CCND1) using HepaRG (AID 2283451); settings: mRNA level, 48 h; actives raise or lower the signal;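 as to AC50: differentiated human HepaRG liver cells in serum-free induction medium; TaqMan qRT-PCR transcript level normalised to ACTB GAPDH and POLR2A housekeeping genes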
Procedure, shortened: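 Expression change is measured by qRT-PCR in HepaRG cells after 48 h treatment across eight concentrations topping at 100 uM, with duplicate wells and DMSO (0.5%) serving as baseline for bidirectional fitting.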

[15] = read-out: catalase (CAT), CAT (gene 847); assay: LTEA_HepaRG_CAT: Life Technologies and Expression Analysis (LTEA) Assay for catalase (CAT) using HepaRG (AID 2283452); settings: mRNA level, 48 h; actives raise or lower the signal;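 as to AC50: TaqMan qRT-PCR signal normalized to ACTB GAPDH and POLR2A housekeeping genes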
Procedure, shortened: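 HepaRG cells in serum-free induction medium, 0.5% DMSO vehicle, exposed 48 h in duplicate over 8 half-log concentrations from 100 uM. CAT mRNA measured by qRT-PCR, normalized to ACTB, GAPDH, POLR2A; bidirectional fit versus DMSO.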

[16] = CEETOX_H295R_11DCORT: CeeTox H295R High-throughput Steroidogenesis Assay for 11-Deoxycortisol (11DCORT) (AID 2283432); settings: actives raise or lower the signal;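 as to AC50: 11-deoxycortisol secreted into the medium measured by LC-MS/MS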
Procedure, shortened: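 H295R cells; 10 uM forskolin prestim 48 h; compound in 0.1% DMSO 48 h; media extracted with MTBE; 11-deoxycortisol by LC-MS/MS, 7-point standard curve; gain/loss vs DMSO baseline; viability by MTT in same wells.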

[17] = read-out: flavin-containing dimethylaniline monooxygenases 3 (FMO3), FMO3 (gene 2328); assay: LTEA_HepaRG_FMO3: Life Technologies and Expression Analysis (LTEA) Assay for flavin-containing dimethylaniline monooxygenases 3 (FMO3) using HepaRG (AID 2283453); settings: mRNA level, 48 h; actives raise or lower the signal;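 as to AC50: differentiated human HepaRG liver cells in serum-free induction medium; FMO3 transcript by TaqMan qRT-PCR normalized to ACTB GAPDH and POLR2A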
Procedure, shortened: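 Eight-point concentration-response in serum-free HepaRG cultures (top 100 uM, 0.5% DMSO, 48 h). Read-out: FMO3 mRNA level normalized to three endogenous control genes, fitted bidirectionally versus vehicle.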

[18] = CEETOX_H295R_ESTRADIOL: CeeTox H295R High-throughput Steroidogenesis Assay for Estradiol (AID 2283440); settings: actives raise or lower the signal;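 also: estradiol secreted into medium quantified by LC-MS/MS after dansyl derivatisation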
Procedure, shortened: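 Readout is estradiol in conditioned medium, quantified by reverse-phase HPLC-MS/MS against a 7-point standard curve. Cells: H295R, forskolin-stimulated, then dosed 48 h in 0.1% DMSO; activity fitted in both directions relative to DMSO.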

[19] = CEETOX_H295R_ESTRONE: CeeTox H295R High-throughput Steroidogenesis Assay for Estrone (AID 2283441); settings: actives raise or lower the signal;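 also: human adrenal H295R cells prestimulated with forskolin for two days; estrone secreted into medium measured by LC-MS/MS after dansyl derivatization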
Procedure, shortened: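 Forskolin-stimulated H295R cells are treated 48 h with chemical, and estrone in the medium is measured by LC-MS/MS. Activity is fitted in both directions relative to DMSO controls, with chemicals diluted until MTT viability reaches at least 70%.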

[20] = CEETOX_H295R_ANDR: CeeTox H295R High-throughput Steroidogenesis Assay for Androstenedione (ANDR) (AID 2283436); settings: actives raise or lower the signal;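 also: human H295R adrenal cells exposed for 48 h with androstenedione measured in medium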
Procedure, shortened: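 48 h chemical exposure, H295R cells, DMEM/F12 + ITS+ and Nu-Serum. Medium androstenedione: MTBE extraction, C18 reverse-phase HPLC, ESI+ MS/MS. Fit bidirectional vs DMSO; MTT viability in same wells.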

Measured: AC50

Sequence of Peroxisome proliferator-activated receptor gamma (Homo sapiens) (P37231 whole entry, looked up, the tested form may be a part): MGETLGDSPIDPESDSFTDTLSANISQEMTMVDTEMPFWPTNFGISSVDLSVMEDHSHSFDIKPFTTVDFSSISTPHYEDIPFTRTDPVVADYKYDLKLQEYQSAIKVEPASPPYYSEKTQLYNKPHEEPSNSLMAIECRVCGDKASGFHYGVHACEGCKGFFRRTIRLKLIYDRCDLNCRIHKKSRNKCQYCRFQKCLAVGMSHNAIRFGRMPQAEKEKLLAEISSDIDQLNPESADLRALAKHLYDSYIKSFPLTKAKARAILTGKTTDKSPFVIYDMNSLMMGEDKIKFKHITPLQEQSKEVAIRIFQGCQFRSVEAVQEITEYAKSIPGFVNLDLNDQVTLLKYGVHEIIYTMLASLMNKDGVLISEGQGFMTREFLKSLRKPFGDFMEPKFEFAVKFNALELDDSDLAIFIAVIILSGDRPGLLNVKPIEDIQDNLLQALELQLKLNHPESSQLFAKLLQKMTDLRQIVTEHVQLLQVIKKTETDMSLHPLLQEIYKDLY
Sequence of Fatty acid synthase (Homo sapiens) (P49327 whole entry, looked up): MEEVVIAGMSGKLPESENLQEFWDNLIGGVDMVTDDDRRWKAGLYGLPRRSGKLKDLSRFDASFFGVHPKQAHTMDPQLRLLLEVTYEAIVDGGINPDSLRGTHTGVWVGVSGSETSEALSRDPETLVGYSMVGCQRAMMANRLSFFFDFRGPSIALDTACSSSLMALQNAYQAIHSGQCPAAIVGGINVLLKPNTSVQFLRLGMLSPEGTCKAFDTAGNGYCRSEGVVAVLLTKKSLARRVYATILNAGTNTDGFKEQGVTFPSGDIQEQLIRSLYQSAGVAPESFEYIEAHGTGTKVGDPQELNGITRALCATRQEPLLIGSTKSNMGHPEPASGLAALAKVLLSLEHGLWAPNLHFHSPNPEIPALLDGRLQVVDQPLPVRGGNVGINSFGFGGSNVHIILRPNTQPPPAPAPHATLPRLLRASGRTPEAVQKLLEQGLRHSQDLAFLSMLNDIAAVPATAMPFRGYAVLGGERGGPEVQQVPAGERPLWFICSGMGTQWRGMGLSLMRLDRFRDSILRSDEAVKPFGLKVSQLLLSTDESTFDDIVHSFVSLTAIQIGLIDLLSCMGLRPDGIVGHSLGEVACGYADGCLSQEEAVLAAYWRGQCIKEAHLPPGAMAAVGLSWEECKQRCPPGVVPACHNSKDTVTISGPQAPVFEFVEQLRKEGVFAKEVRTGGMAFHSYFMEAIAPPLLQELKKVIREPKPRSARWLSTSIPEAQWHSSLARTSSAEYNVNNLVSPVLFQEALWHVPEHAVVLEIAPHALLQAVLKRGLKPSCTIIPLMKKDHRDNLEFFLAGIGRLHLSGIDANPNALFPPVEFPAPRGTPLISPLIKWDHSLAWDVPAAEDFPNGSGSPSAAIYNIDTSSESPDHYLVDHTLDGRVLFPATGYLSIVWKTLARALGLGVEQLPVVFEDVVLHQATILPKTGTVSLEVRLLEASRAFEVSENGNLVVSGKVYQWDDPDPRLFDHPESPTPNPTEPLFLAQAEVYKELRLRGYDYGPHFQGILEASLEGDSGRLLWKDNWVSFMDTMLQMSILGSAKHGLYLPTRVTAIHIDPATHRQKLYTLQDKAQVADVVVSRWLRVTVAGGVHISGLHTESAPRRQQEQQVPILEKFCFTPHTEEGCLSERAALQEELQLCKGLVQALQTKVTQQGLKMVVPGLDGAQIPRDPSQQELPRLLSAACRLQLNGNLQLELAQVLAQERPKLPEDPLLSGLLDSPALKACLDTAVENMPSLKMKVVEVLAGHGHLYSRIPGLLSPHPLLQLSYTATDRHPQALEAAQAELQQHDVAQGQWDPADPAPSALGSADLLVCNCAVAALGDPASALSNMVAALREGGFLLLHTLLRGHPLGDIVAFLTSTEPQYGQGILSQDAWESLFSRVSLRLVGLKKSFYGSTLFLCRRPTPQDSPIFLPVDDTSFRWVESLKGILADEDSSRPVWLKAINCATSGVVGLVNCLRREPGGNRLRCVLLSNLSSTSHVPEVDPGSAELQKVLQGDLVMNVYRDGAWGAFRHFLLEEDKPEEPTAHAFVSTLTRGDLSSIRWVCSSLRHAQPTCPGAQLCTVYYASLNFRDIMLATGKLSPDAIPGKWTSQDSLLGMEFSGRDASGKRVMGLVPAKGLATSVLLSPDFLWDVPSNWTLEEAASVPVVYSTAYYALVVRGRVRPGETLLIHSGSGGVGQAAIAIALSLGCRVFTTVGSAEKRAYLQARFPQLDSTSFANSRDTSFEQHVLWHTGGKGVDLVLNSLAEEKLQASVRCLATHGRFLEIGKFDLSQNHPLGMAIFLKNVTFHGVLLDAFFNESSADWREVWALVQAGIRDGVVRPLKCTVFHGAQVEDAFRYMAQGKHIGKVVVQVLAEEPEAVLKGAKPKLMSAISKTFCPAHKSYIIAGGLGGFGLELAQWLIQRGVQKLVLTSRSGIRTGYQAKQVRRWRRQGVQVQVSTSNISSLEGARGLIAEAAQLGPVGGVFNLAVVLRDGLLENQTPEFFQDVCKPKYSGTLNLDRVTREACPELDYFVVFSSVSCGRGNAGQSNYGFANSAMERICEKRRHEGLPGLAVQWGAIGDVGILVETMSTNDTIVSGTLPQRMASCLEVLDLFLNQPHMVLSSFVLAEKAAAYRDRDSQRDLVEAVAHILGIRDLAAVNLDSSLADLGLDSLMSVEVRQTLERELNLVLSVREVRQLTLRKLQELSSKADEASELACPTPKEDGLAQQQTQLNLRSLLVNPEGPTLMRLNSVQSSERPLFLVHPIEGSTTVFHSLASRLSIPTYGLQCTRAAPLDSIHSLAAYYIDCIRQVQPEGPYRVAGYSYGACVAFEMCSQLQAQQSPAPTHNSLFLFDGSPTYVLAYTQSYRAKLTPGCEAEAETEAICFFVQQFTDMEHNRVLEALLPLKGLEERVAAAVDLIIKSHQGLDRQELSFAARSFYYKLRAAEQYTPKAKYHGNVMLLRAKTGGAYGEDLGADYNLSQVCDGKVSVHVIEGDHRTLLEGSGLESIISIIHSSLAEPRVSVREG
Sequence of Retinoic acid receptor RXR-alpha (Homo sapiens) (P19793 whole entry, looked up, the tested form may be a part): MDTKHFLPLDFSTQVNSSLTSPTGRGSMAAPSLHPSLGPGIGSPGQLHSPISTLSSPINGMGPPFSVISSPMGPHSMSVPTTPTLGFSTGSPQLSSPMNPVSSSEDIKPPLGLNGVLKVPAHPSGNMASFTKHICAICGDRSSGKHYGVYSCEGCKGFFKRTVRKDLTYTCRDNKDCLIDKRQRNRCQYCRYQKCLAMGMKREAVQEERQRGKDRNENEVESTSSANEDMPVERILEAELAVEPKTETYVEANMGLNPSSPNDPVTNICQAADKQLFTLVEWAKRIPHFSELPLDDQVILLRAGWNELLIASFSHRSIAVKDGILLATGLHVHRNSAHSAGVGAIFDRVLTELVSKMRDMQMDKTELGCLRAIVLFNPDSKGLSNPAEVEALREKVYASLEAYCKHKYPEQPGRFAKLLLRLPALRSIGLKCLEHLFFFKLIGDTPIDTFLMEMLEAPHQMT

CCCCN(CC)c1c([N+](=O)[O-])cc(C(F)(F)F)cc1[N+](=O)[O-]
not listed: [16] | [17] | [18] | [19] | [20]
inactive: all other assays above

C#CCC1=C(C)C(OC(=O)C2C(C=C(C)C)C2(C)C)CC1=O (stereo not drawn)
active: [1] 79.6 µM
inactive: [1] | [2] | [3] | [4] | [5] | [9] | [11] | [12] | [13] | [14] | [15]

CC1=NNC(=O)N(/N=C/c2cccnc2)C1
inactive: [1] | [2] | [3] | [10] | [12] | [13] | [14] | [15]
active: [11] 13.4 µM

CCOP(=S)(OCC)Oc1ccc2c(C)c(Cl)c(=O)oc2c1
active: [16] 5 µM | [5] 1.67 µM | [8] 1.23 µM | [9] 2.59 µM | [17] 81.1 µM
not listed: [10] | [18] | [19] | [20]
inactive: all other assays above

CSc1nc(NC(C)C)nc(NC(C)C)n1
active: [19] 2.54 µM | [15] 50 µM
not listed: [6] | [7] | [8] | [16] | [17] | [20]
inactive: all other assays above

CNC(=O)ON=C(C)SC
not listed: [18] | [19] | [20]
inactive: all other assays above

CSC1=N[C@@](C)(c2ccccc2)C(=O)N1Nc1ccccc1
active: [10] 77.8 µM | [11] 66.1 µM | [13] 28.2 µM | [14] 50 µM | [15] 32.7 µM
inactive: [1] | [2] | [3] | [12]

CCC(=O)Nc1ccc(Cl)c(Cl)c1
inactive: [1] | [2] | [3] | [4] | [13] | [15] | [17]
active: [5] 3.97 µM | [20] 3.89 µM | [11] 30.8 µM | [14] 50 µM
